According to PubChem BioAssay AID485313 (National Center for Advancing Translational Sciences (NCATS), 2010):
Hit rate of the full screen: of about 320,000 compounds, about 7,600 (2.4%) were called active. About 3% were inconclusive and are not listed. Calls follow the shape of the dose curve; as a rule, active = well fitted activation curve with a large enough effect; inconclusive = small, poorly fitted or top-dose-only effect; inactive = no such curve, though single readings can be large or run the other way. Shown is part of a subset that was picked to be rich in actives. Where a call stands in place of a potency, no number is given.

Experiment: qHTS Assay for NPC1 Promoter Activators; also: nearly all actives have a fitted effect of over 60% in size;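 as to activation: reporter is driven by a mutant NPC1 promoter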
Conditions: Huh7 NPC1 promoter luciferase reporter, 24 h; series mostly up to 9.22 µM
How it was run: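 Compounds in DMSO were transferred onto Huh7 NPC1-luciferase reporter cells pre-incubated 2 h; after 24 h at 37 °C, Amplite reagent was dispensed and luminescence recorded 10 min later.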
Potency is read from the fitted curve at half-maximal effect.

| SMILES | Potency |
| --- | --- |
| Cc1cccc(OCC(=O)NCC(=O)N/N=C/c2ccc(N(C)C)cc2)c1 | inactive |
| Cc1ccc(NS(=O)(=O)c2ccc(F)cc2)nc1 | inactive |
| CCCCN(C(=O)c1ccc2ccccc2c1)c1c(N)n(CCCC)c(=O)[nH]c1=O | inactive |
| CNS(=O)(=O)c1cccc(C(=O)OCC(=O)N2c3ccccc3NC(=O)C2(C)C)c1 | inactive |
| C=CCn1c(C)cc(C(=O)CN2C(=O)c3ccccc3C2=O)c1C | 0.316 µM (active) |
| C=C(C)CNc1cc(S(=O)(=O)N2CCOCC2)ccc1Oc1ccccc1 | inactive |
| Cc1cc(=O)oc2cc(NC(=O)C(C)Oc3ccccc3)ccc12 (stereo unspecified) | inactive |
| O=C(CCCc1ccccc1)NCc1ccccc1 | inactive |
| COc1cccc(NC(=O)CN(C)C(=O)c2cc(C3CC3)nn2-c2ccccc2)c1 | inactive |
| Cc1ccc(CSc2ccc(S(=O)(=O)N3CCCCC3)cn2)cc1 | inactive |
| CCC(=O)c1ccc(OCC(=O)OCC(=O)N2CCc3ccccc3C2)cc1 | inactive |
| COc1cc(C(=O)N2C(=O)c3cccc(N)c3C2=O)cc(OC)c1OC | inactive |
| CCCCC(CC)C(=O)Nc1ccc(Cl)cn1 (stereo unspecified) | inactive |
| CC(C)Sc1ncnc2c1cnn2-c1ccccc1 | 3.55 µM (active) |
| CCc1ccc(NC(=O)Cn2nnc(C(=O)NCc3ccc4c(c3)OCO4)c2N)cc1 | inactive |
| CCN(CC)S(=O)(=O)c1ccc(CNC(=O)CN2C(=O)NC3(CCc4ccccc43)C2=O)cc1 (stereo unspecified) | inactive |
| O=C1C=C(c2cccc(Br)c2)C[C@@H](c2ccc(F)cc2)C1 | inactive |
| O=C(CSc1n[nH]c(-c2cccs2)n1)N1CCCCC1 | inactive |
| NC(=O)CSc1nnc(NC(=O)c2ccc3ccccc3c2)s1 | 3.16 µM (active) |
| C(=N/Nc1cc(N2CCOCC2)nc(N2CCOCC2)n1)/c1ccccc1 | inactive |
| CC(C)(C)OC(=O)N[C@H](C(=O)OC(C)(C)C)c1ccc(Br)cc1 | inactive |
| O=c1c(Cl)c(NC2CC2)cnn1-c1ccccc1 | inactive |

| SMILES | Potency |
| --- | --- |
| CC[C@@H]1Cc2cc(O)ccc2C2=C1c1ccc(O)cc1C[C@H]2CC | inactive |
| C/C(=N\NC(=S)Nc1ccc(C)cc1)c1cc2ccccc2o1 | inactive |
| COc1ccccc1-c1cc(C(=O)N2CCCCC2)no1 | 3.55 µM (active) |
| CCCCCC(=O)Nc1ccc(-c2cn3cccnc3n2)cc1 | inactive |
| COc1ccc(NC(=O)Cn2cc(C(=O)c3ccncc3)c(=O)c3cc(C)ccc32)cc1Cl | inactive |
| O=C(CSc1nnc(N2CCOCC2)n1-c1cccc(F)c1)N1CCN(c2ccccn2)CC1 | inactive |
| Cc1ccc(SCCC(=O)NCc2ccccn2)cc1 | inactive |
| O=C(NC1CCCCC1)c1ccc(-c2ccc(Cl)cc2)o1 | 3.16 µM (active) |
| O=C(Nc1ccc2c(c1)OCO2)C1CC1(Cl)Cl (stereo unspecified) | inactive |
| Cn1c(NC(=O)c2ccc3c(c2)OCO3)cc(=O)n(C)c1=O | inactive |
| CCN(CC(=O)Nc1c(F)cccc1F)C(=O)c1ccc(-c2ccc(C(C)=O)cc2)o1 | inactive |
| COc1ccc(C(=O)Nc2ccccc2C(=O)N/N=C/c2ccc(O)c(OC)c2)cc1 | inactive |
| COc1cc(SC)ccc1C(=O)NCCOc1ccccc1Cl | 3.16 µM (active) |
| Nc1ccn(C2CC(O)C(CO)O2)c(=O)n1 (stereo unspecified) | inactive |
| O=C(CSc1nnc2ccccn12)c1ccccc1 | 3.55 µM (active) |
| N#Cc1ccc(CN2CCN(CC(=O)Nc3ccccc3C(=O)NC3CC3)CC2)cc1 | inactive |
| Cc1cc(C)c2nc(NC(=O)C3CCCO3)sc2c1 (stereo unspecified) | 3.98 µM (active) |
| C=CCN1C(=O)C(Cc2cccc(Cl)c2)S/C1=N/N=C/c1ccco1 (stereo unspecified) | inactive |
| Cc1ccc(C)c(NC(=O)C(c2ccccc2)N2CCN(CC(=O)NC3CC3)CC2)c1 (stereo unspecified) | inactive |
| O=C(CCNC(=O)c1ccccc1)Nc1nc2ccccc2s1 | inactive |
| O=C(Nc1cc(C(F)(F)F)ccc1Cl)C(=O)N1CCCCC1 | inactive |
| CC(C#N)(NC(=O)CN1CCN(S(=O)(=O)c2cc(C(F)(F)F)ccc2Cl)CC1)C1CC1 (stereo unspecified) | inactive |

| SMILES | Potency |
| --- | --- |
| Cc1nn2cc(-c3ccc(Cl)cc3)cnc2c1Br | 2.24 µM (active) |
| CC(c1ccccn1)N(C)C(=O)c1ccc2nc(Cc3cccc(Cl)c3)oc2c1 (stereo unspecified) | 3.98 µM (active) |
| COc1cc(OC)cc(-c2c(-c3cccs3)c3cc(-c4ccc(OC)nc4)ccc3n2C)c1 | inactive |
| N#Cc1cccc(NC(=O)C2CCCN(C(=O)c3ccc(Cl)cc3)C2)c1 (stereo unspecified) | inactive |
| C/C(=N\NC(=O)c1ccc(NS(=O)(=O)c2cccs2)cc1)c1ccc2ccccc2c1 | inactive |
| COc1ccc(S(=O)(=O)N2CCN(CC(=O)N3c4ccccc4CC3C)CC2)cc1OC (stereo unspecified) | inactive |
| c1ccc2[nH]c(-c3nc4ccccc4[nH]3)nc2c1 | 1.26 µM (active) |
| O=C(Nc1ccc2sc3ccccc3c(=O)c2c1)c1ccccc1Cl | 3.16 µM (active) |
| CCOc1cccc(/C=C/c2ccc3ccccc3n2)c1OC(C)=O | 0.631 µM (active) |
| O=C(CSc1ccccc1)Nc1cccc(S(=O)(=O)N2CCCCC2)c1 | inactive |
| COc1cccc(C(=O)Nc2cc3c(cc2Br)OCCCO3)c1 | 2.82 µM (active) |
| CCCCc1ccc(NS(=O)(=O)c2cccc(C(=O)N3CCCN(C)CC3)c2)cc1 | inactive |
| CC(=O)Nc1ccc(S(=O)(=O)Nc2cccc(NC(=O)C(C)(C)C)c2)cc1 | inactive |
| CCOC(=O)CSc1nnc(-c2ccc([N+](=O)[O-])cc2)o1 | inactive |
| CCCc1ccc(OCCNC(=O)c2ccccc2Br)cc1 | inactive |
| COc1ccc(/C(C)=N/NC(=O)c2ccc3nc[nH]c3c2)cc1 | inactive |
| COc1ccc(OCCCC(=O)NCCc2ccccc2)cc1 | inactive |
| O=C(CSc1nnc(-c2ccc([N+](=O)[O-])cc2)o1)Nc1ccccn1 | 0.708 µM (active) |
| CC(=O)c1cccc(S(=O)(=O)N2CCC(n3nnc4cc(F)ccc43)CC2)c1 | inactive |
| Cc1ccn(-c2cccc(-n3ccc(C)n3)n2)n1 | 3.16 µM (active) |
| Cc1ccc(-c2nc3ccccc3[nH]2)cc1N | 1.58 µM (active) |
| Cc1ccc2cc(/C=N/Nc3ccc(C(=O)O)cc3)c(Cl)nc2c1 | 1.12 µM (active) |

| SMILES | Potency |
| --- | --- |
| Brc1ccc2nc(N3CCCC3)sc2c1 | 2 µM (active) |
| O=c1c(-c2ccccc2)coc2cc(O)ccc12 | 3.16 µM (active) |
| CC(C)N(Cc1nnc(-c2ccccc2Br)o1)C(=O)c1cc(Cl)nc2ccccc12 | inactive |
| COC(=O)C1=C(C)NC(=S)NC1c1ccc(OCC(=O)N2CC(C)OC(C)C2)c(OC)c1 (stereo unspecified) | inactive |
| COc1ccc(-c2c(-c3cc(OC)cc(OC)c3)n(C)c3ccc(-c4ccn[nH]4)cc23)cc1 | inactive |
| COc1ccc(/C=N/Nc2cc(N3CCOCC3)nc(C)n2)c(OC)c1 | inactive |
| CCN(CC)CCN1C(=O)C(=O)/C(=C(/O)c2cnn(-c3ccccc3)c2C)C1c1cccs1 (stereo unspecified) | 3.98 µM (active) |
| Cc1nn(Cc2ccccc2)c(C)c1CNC(=O)c1ccc(F)c(S(=O)(=O)N2CCOCC2)c1 | inactive |
| CC(C)C[C@H](NC(=O)[C@H](O)[C@H](N)Cc1ccccc1)C(=O)O | inactive |
| Cc1nonc1C1CCCN1C(=O)c1cc(COc2cccc(C(F)(F)F)c2)on1 (stereo unspecified) | inactive |
| COc1ccc(S(=O)(=O)N(C)C)cc1NC(=O)CSc1ncccn1 | inactive |
| O=C(Nc1ncc([N+](=O)[O-])s1)C1COc2ccccc2O1 (stereo unspecified) | 3.55 µM (active) |
| CN(C)c1ccnc2sc(C(=O)c3ccccc3)c(N)c12 | 2.51 µM (active) |
| Cc1ccc(CNC(=O)c2cccc3c2C(=O)c2ccc(N4CCC(C)CC4)cc2S3(=O)=O)cc1 | inactive |
| COc1ccc(NC(=O)COC(=O)c2n[nH]c3ccccc23)c(OC)c1 | inactive |
| COc1ccc(C(C)(C)C)cc1NC(=O)CCN1C(=O)C2CCCCC2C1=O (stereo unspecified) | inactive |
| CCN(CC(=O)Nc1ccc(OC)cc1)C(=O)c1ccc(Cl)c(S(=O)(=O)N2CCCC2)c1 | inactive |
| CC(=O)Nc1ccc(NC(=O)CCN2C(=O)C3CC=CCC3C2=O)cc1 (stereo unspecified) | inactive |
| O=C(Nc1cccc([N+](=O)[O-])c1)c1ccc2c(c1)OCO2 | inactive |
| Cc1cccc(Nc2nnc(SCC(=O)c3c(N)n(C4CC4)c(=O)[nH]c3=O)s2)c1C | inactive |
| COc1ccc(C(=O)NCc2ccc(Cl)cc2)cc1S(=O)(=O)N1CCCC1 | inactive |
| CC1(C)CC(=O)C=C(c2cccc3c2Oc2ccccc2S3)C1 | inactive |

| SMILES | Potency |
| --- | --- |
| O=C(COC(=O)c1ccc(N2CCCC2=O)cc1)c1ccc(OC(F)F)cc1 | inactive |
| CCS(=O)(=O)Nc1cccc(-c2cc(-c3ccccc3)c3cc(C)ccc3n2)c1 | inactive |
| CCCCN(C(=O)C(CCSC)N1C(=O)c2ccccc2C1=O)c1c(N)n(CCC)c(=O)[nH]c1=O (stereo unspecified) | inactive |
| Nn1c(SCC(=O)Nc2nccs2)nnc1-c1ccco1 | inactive |
| Cc1[nH]c2ccccc2c1C(=O)C(C)Sc1nnc(C2CC2)o1 (stereo unspecified) | inactive |
| CN(c1ccccc1)S(=O)(=O)c1ccc(C(=O)NCCc2ccccc2)cc1 | inactive |
| CC(=O)c1ccc2c(c1)OCCOCCOc1ccc(C(C)=O)cc1OCCOCCO2 | inactive |
| O=C(NNC(=O)c1cc(S(=O)(=O)N2CCCCC2)ccc1Cl)c1ccccc1O | inactive |
| COc1ccccc1C1=CC(=O)C[C@H](c2ccc(F)cc2)C1 | inactive |
| CCN(c1ccccc1)S(=O)(=O)c1cccc(C(=O)NCc2ccccc2CN2CCOCC2)c1 | inactive |
| CCn1nc(C(=O)OCC(=O)N2c3ccccc3CC2C)c2ccccc2c1=O (stereo unspecified) | inactive |
| O=C(CN1CCCSc2ccccc21)N1CCN(S(=O)(=O)c2cccc(F)c2)CC1 | inactive |
| O=C(c1cc(-c2ccc(Cl)cc2)on1)N1CCN(c2ccccc2)CC1 | inactive |
| CCOC(=O)c1sc(NC(=O)C2CSC3(C)CCC(=O)N23)nc1C (stereo unspecified) | inactive |
| Cc1ccc(-c2noc(CSc3nnc(-c4cccs4)n3C)n2)cc1 | inactive |
| C[C@H](OC(=O)n1ccnc1)[C@@H]1O[C@@]2(C)CCC[C@@H]1O2 | inactive |
| Cc1ccc(NS(=O)(=O)c2ccc3c(c2)CC(=O)N3)cc1Cl | inactive |
| CN1CCN(c2ccc(NC(=O)c3cc(Cl)c4c(c3)OCCO4)cc2)CC1 | inactive |
